Most compounds without a hit are left out; they make up all but 12% or so of the library.
Sm TGR block: S. mansoni TGR enzyme inhibition; purified TGR, DTNB reduction, TNB absorbance 405 nm; Potency, µM (top dose mostly 114 µM), hits mostly inhibitors; 360,000 compounds, 3% hits; AID 485364; also: nearly all actives have a fitted effect of over 60% in size
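Kinetic colorimetric format: TGR-catalysed, NADPH-driven DTNB reduction monitored via TNB absorbance. Enzyme dispensed at 20 nM; compound exposure 15 min at room temperature before reaction start.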
Pf growth 48h: inhibits P. falciparum growth in the first generation, 48 h | P. falciparum luciferase growth in erythrocytes, 48 h | Potency, µM (titrated, usually from 28.7 µM), actives largely listed as inhibitors | 310,000 compounds, 5.9% hits | AID 504832
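Here the parasites carry a stable luciferase gene and grow inside erythrocytes in Albumax-based RPMI medium with compound for one erythrocytic cycle. Activity is scored as loss of luminescent signal.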
Pf growth 96h: P. falciparum growth inhibition at 96 hour, primary screen for plastid delayed-death inhibitors. 320,000 compounds, 6.9% hits. AID 504834. P. falciparum luciferase reporter growth, 96 h. Potency, µM (doses to about 28.7 µM), hits mostly inhibitors
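P. falciparum expressing integrated firefly luciferase grown in erythrocytes (2% hematocrit, 0.05% parasitemia final) with compounds for 96 hours at 37 C, 5% CO2. Growth inhibition read as loss of luminescence after adding luciferase detection reagent.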
SARS PLP yeast: blocks SARS-CoV papain-like protease in a yeast assay | S. cerevisiae expressing SARS-CoV PLpro, growth rescue | Potency, µM (titrated, usually from 32.9 µM), actives largely listed as activators | 330,000 compounds, 0.19% hits | AID 485353; calls by dose curve; also: nearly all actives have a fitted effect of over 55% in size
A number is an active result; ! = repeats disagree; [ ] = remark or other dose. Unless noted, calls follow the shape of the dose curve; as a rule, active = well fitted curve in the direction sought with a large enough effect; inconclusive = small, poorly fitted or top-dose-only effect, or another doubt; inactive = no such curve, though single readings can be large; an effect the other way counts as inactive or inconclusive.

Screening COC(=O)c1c(C)cc(C)n2c1nc1ccccc12 returned Sm TGR block inactive, Pf growth 48h inactive, Pf growth 96h 7.4µM and SARS PLP yeast inactive.
For CC(=O)c1ccc(NC(=O)c2ccc3c(c2)N(Cc2cccc(Cl)c2)C(=O)c2ccccc2S3(=O)=O)cc1 the results were Sm TGR block inactive.
`CSc1nc2ccc(Cl)cc2[nH]1` gave Sm TGR block inactive, Pf growth 48h inactive, Pf growth 96h inactive and SARS PLP yeast inactive.
COCc1cc([C@@H]2C[C@H]3CN(c4ccccc4)C(=O)[C@]34CCCN24)ccc1OC was read as Sm TGR block inactive, Pf growth 48h 10µM, Pf growth 96h inconclusive and SARS PLP yeast inactive.
`Cc1cc(C)cc(Oc2nc(-c3ccccc3)cc(C)c2S(C)(=O)=O)c1` gave Sm TGR block inactive, Pf growth 96h inconclusive and SARS PLP yeast inactive.
Screening COc1cc(NC(=O)c2cc3c(Cl)nc4ccccc4c3s2)cc(OC)c1OC returned Sm TGR block inactive, Pf growth 48h 0.83µM, Pf growth 96h inconclusive and SARS PLP yeast inactive.
CC(=O)c1ccc(N2CCN(C(=O)C3CCCN(S(=O)(=O)c4cnc[nH]4)C3)CC2)cc1 (stereo unspecified) was read as Sm TGR block inactive, Pf growth 48h inconclusive, Pf growth 96h 5.9µM and SARS PLP yeast inactive.
Screening S=C(NCc1ccccc1)N1CCn2cccc2C1c1ccncc1 (stereo unspecified) returned Sm TGR block inconclusive, Pf growth 48h inactive, Pf growth 96h inconclusive and SARS PLP yeast inactive.
Screening CCOc1ccc(NC(=O)CSc2ncn[nH]2)cc1 returned Sm TGR block inactive, Pf growth 48h inactive, Pf growth 96h 12µM and SARS PLP yeast inactive.
`CCOc1ccc2nc(NC(=O)c3ccc(OCC4CCCO4)cc3)sc2c1` (stereo unspecified) gave Sm TGR block inactive, Pf growth 48h 8.3µM, Pf growth 96h inconclusive and SARS PLP yeast inactive.
CCOC(=O)c1cnc(-n2nc(C)cc2C)nc1NNc1nc(C)cc(C)n1 was read as Sm TGR block inactive, Pf growth 48h 0.59µM, Pf growth 96h 2.9µM and SARS PLP yeast inactive.
COCCN(Cc1cc2cc(C)cc(C)c2nc1Cl)C(=O)Nc1ccccc1 was read as Sm TGR block inactive, Pf growth 48h inconclusive, Pf growth 96h inactive and SARS PLP yeast inactive.
Screening CCCn1c(=O)[nH]c(=O)c2c(C(F)(F)F)cc(-c3ccc(C)cc3)nc21 returned Sm TGR block inactive, Pf growth 48h inactive, Pf growth 96h 2.6µM and SARS PLP yeast inactive.
`Cc1ccc(Sc2c(C)nn(C(=O)COc3ccccc3)c2C)cc1` gave Sm TGR block inactive.
For Oc1c(Br)cc(Br)cc1CNc1ccccn1 the results were Sm TGR block inactive, Pf growth 48h inactive, Pf growth 96h inactive and SARS PLP yeast inactive.
Screening CC(OC(=O)Cc1n[nH]c(=O)c2ccccc12)C(=O)Nc1ccc(F)cc1Cl (stereo unspecified) returned Sm TGR block inactive, Pf growth 48h inconclusive, Pf growth 96h inactive and SARS PLP yeast inactive.
For Cc1cc(NC(=O)c2ccccc2)no1 the results were Sm TGR block inactive, Pf growth 96h inactive and SARS PLP yeast inactive.
Cc1ccc(NC(=S)N(Cc2cccs2)Cc2cc3cccc(C)c3[nH]c2=O)cc1 was read as Sm TGR block inactive, Pf growth 48h inactive, Pf growth 96h 7.38µM and SARS PLP yeast inactive.
CN1C(=O)/C(=C\c2ccc(Br)s2)C(=O)NC1=S was read as Sm TGR block 3.2µM, Pf growth 48h inactive, Pf growth 96h inactive and SARS PLP yeast inactive.
`COc1ccc(N(C(=O)c2snc(C(N)=O)c2N)C(C(=O)NC2CCCCC2)c2ccc(C)o2)c(OC)c1` (stereo unspecified) gave Sm TGR block inactive, Pf growth 48h 13µM, Pf growth 96h inactive and SARS PLP yeast inactive.
For O=C(Nc1ccncc1)Nc1ccccn1 the results were Sm TGR block inactive, Pf growth 48h inactive, Pf growth 96h 8.3µM and SARS PLP yeast inactive.
Screening COC(=O)c1ccc(CNC(=O)c2ccc(OC)c(S(=O)(=O)NC3CCCC3)c2)cc1 returned Sm TGR block inactive, Pf growth 48h inconclusive, Pf growth 96h inactive and SARS PLP yeast inactive.
O=C(/C=C/c1ccc(Cl)cc1Cl)N1CCN(c2ccc([N+](=O)[O-])c(N3CCOCC3)c2)CC1 was read as Sm TGR block inactive, Pf growth 48h inactive, Pf growth 96h inconclusive and SARS PLP yeast inactive.
`CCOC(=O)c1c(SCC(=O)Nc2nccs2)nc(C)c(C)c1C` gave Sm TGR block inactive, Pf growth 48h inactive, Pf growth 96h inconclusive and SARS PLP yeast inactive.
For CCOc1ccccc1N1CCN(CC(=O)Nc2ccccc2C(=O)NC2CC2)CC1 the results were Sm TGR block inactive, Pf growth 48h 9.28µM, Pf growth 96h inconclusive and SARS PLP yeast inactive.
Screening Cc1ccc(OCCCNCCO)c(Br)c1 returned Sm TGR block inconclusive, Pf growth 96h inconclusive and SARS PLP yeast inactive.
Cc1cc(Cl)ccc1NC(=S)NCC(O)c1ccccc1 (stereo unspecified) was read as Sm TGR block inactive, Pf growth 48h inactive, Pf growth 96h inconclusive and SARS PLP yeast inactive.
`O=C1c2cccnc2C(Nc2ccccc2)N1Cc1ccco1` (stereo unspecified) gave Sm TGR block 25µM, Pf growth 96h inconclusive and SARS PLP yeast inactive.
Screening O=C(NCc1ccco1)c1ccc(N2CCCCC2)c([N+](=O)[O-])c1 returned Sm TGR block inactive, Pf growth 48h 8.28µM, Pf growth 96h 6.57µM and SARS PLP yeast inactive.
`O=C(NCc1ccncc1)Nc1cccc(Cl)c1` gave Sm TGR block inactive, Pf growth 48h inactive and SARS PLP yeast inactive.
`O=C1[C@@H]2Cc3c([nH]c4ccccc34)C(c3ccccc3)N2C(=O)CN1CCO` (stereo partly specified) gave Sm TGR block inactive, Pf growth 48h inactive, Pf growth 96h inactive and SARS PLP yeast inactive.
O=[N+]([O-])c1cc2c(cc1/C=N/Nc1nc(Nc3ccccc3)nc(N3CCCCC3)n1)OCO2 was read as Sm TGR block inactive, Pf growth 48h 4.65µM, Pf growth 96h 2.94µM and SARS PLP yeast inactive.
`S=C(NCc1ccccc1)N1CCn2cccc2C1c1cccnc1` (stereo unspecified) gave Sm TGR block inactive, Pf growth 48h 4.7µM, Pf growth 96h 4.7µM and SARS PLP yeast inactive.
Screening COC(=O)[C@@]1(Cc2ccc(OC)cc2)[C@H]2c3cc(C(=O)N(C)C)[nH]c3C[C@H]2CN1C(=O)c1ccccc1 returned Sm TGR block inactive, Pf growth 48h 4.7µM, Pf growth 96h inconclusive and SARS PLP yeast inactive.
For COc1ccccc1CN1C[C@@H]2C[C@@H](c3ccccc3C)N3CCC[C@@]23C1=O the results were Sm TGR block inactive, Pf growth 48h inconclusive, Pf growth 96h inactive and SARS PLP yeast inactive.
Screening CCCCn1c(O)c(C(CC)=NCCN2CCCCC2)c(=O)[nH]c1=O returned Sm TGR block 10µM, Pf growth 48h inconclusive, Pf growth 96h inconclusive and SARS PLP yeast inactive.
`COCCN1CCn2c(nc3cc(NC(=O)Cn4nc(C)c5ccccc5c4=O)ccc32)C1` gave Sm TGR block 25µM, Pf growth 48h inactive, Pf growth 96h inactive and SARS PLP yeast inactive.

Source: PubChem BioAssay
